From PubChem BioAssay (NCI)
About 79,000 compounds went through this panel and 15% of them were active in at least one assay; those are over-represented in the sample as a whole. Values without a mark were called inactive. Calls of active or inactive are those of the source. No stated cut-off is given here; in the data, active means growth inhibition above about 70%; inactive means the rest.

Tests used:
[1] = NCI Yeast Anticancer Drug Screen. Data for the rad50 strain (AID 155);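 further: 0% = growth of vehicle-only cultures of the same strain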; details: S. cerevisiae rad50 strain growth inhibition, active compounds read high
Procedure, shortened: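 Relative growth inhibition (compound vs vehicle) was measured in yeast with a defined repair-gene alteration.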

[2] = NCI Yeast Anticancer Drug Screen. Data for the mec2-1 strain (AID 157); details: S. cerevisiae mec2-1 strain, active compounds read high
Procedure, shortened: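 Readout is yeast growth inhibition, normalised to vehicle-treated controls, in the mec2-1 strain exposed to compound.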

[3] = NCI Yeast Anticancer Drug Screen. Data for the sgs1 mgt1 strain (AID 161);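 further: 0% = growth of cultures given vehicle only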; details: S. cerevisiae sgs1 mgt1 strain, active compounds read high
Procedure, shortened: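 Growth of a repair-deficient yeast mutant was monitored after compound treatment and expressed as inhibition relative to vehicle-treated cultures.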

[4] = NCI Yeast Anticancer Drug Screen. Data for the cln2 rad14 strain (AID 165);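 further: 0% = growth equal to vehicle treated cultures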; details: S. cerevisiae cln2 rad14 strain, active compounds read high
Procedure, shortened: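 Relative to vehicle controls, growth inhibition of compound-treated cln2 rad14 yeast was recorded.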

[5] = NCI Yeast Anticancer Drug Screen. Data for the bub3 strain (AID 167); details: S. cerevisiae bub3 mutant strain, active compounds read high
Procedure, shortened: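 Screening used yeast with an engineered genetic alteration affecting cell cycle control. Compound-exposed cultures were compared with vehicle cultures, and reduced growth was taken as inhibition.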

[6] = NCI Yeast Anticancer Drug Screen. Data for the mlh1 rad18 strain (AID 175); details: S. cerevisiae mlh1 rad18 strain growth inhibition, active compounds read high
Procedure, shortened: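 Test agents were incubated with a yeast strain of defined genotype (DNA damage repair defect). Inhibition of growth was derived by comparison with vehicle-exposed cultures.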

[7] = at 5.0 µM (retest, dose inferred, filed as 0.5)
[8] = at 50.0 µM (retest, dose inferred, filed as 5.0)

Compound	growth inhibition [1, 7]	growth inhibition [1, 8]	growth inhibition ([1]; at 50.0 µM)	growth inhibition [2, 7]	growth inhibition [2, 8]	growth inhibition ([2]; at 50.0 µM)	growth inhibition [3, 7]	growth inhibition [3, 8]	growth inhibition ([3]; at 50.0 µM)	growth inhibition [4, 7] [%]	growth inhibition [4, 8]	growth inhibition ([4]; at 50.0 µM)	growth inhibition [5, 7]	growth inhibition [5, 8]	growth inhibition ([5]; at 50.0 µM)	growth inhibition [6, 7]	growth inhibition [6, 8]	growth inhibition ([6]; at 50.0 µM)
COc1ccc(/C=C2\CCC(CN3CCOCC3)C2=O)cc1 (stereo not given)	65%	99% (active)	93.5% (active)	92% (active)	100% (active)	93.8% (active)	55%	99% (active)	93.2% (active)	46	99% (active)	91.8% (active)	96% (active)	99% (active)	92.7% (active)	89% (active)	97% (active)	89.7% (active)
CC/S(=N\S(=O)(=O)c1ccc(C)cc1)c1cccc[n+]1[O-] (stereo not given)	83% (active)	97% (active)	96.1% (active)	82% (active)	99% (active)	96.7% (active)	79% (active)	98% (active)	98% (active)	51	98% (active)	91.2% (active)	85% (active)	98% (active)	96.3% (active)	87% (active)	98% (active)	95.4% (active)
O=C/C(Br)=C\c1ccccc1	36%	99% (active)	55.2%	20%	99% (active)	99.2% (active)	25%	99% (active)	49.5%	12	99% (active)	98.4% (active)	26%	99% (active)	48.4%	16%	99% (active)	7.45%
CCC[CH2][Sn]([CH2]CCC)([O]N(C)C(=O)c1ccc(Br)cc1)[O]N(C)C(=O)c1ccc(Br)cc1	63%	98% (active)	89.5% (active)	87% (active)	99% (active)	90.2% (active)	33%	95% (active)	92.8% (active)	27	98% (active)	90.7% (active)	37%	97% (active)	90.7% (active)	90% (active)	98% (active)	90.5% (active)
CSc1ccc(/C=C2\CNC/C(=C\c3ccc(SC)cc3)C2=O)cc1	12%	18%	47.4%	15%	19%	55.2%	26%	32%	69.8%	23	29%	46.9%	17%	23%	35%	24%	33%	71.6% (active)
NC(c1ccccc1)P(=O)(OCc1ccc([N+](=O)[O-])cc1)OCc1ccc([N+](=O)[O-])cc1 (stereo not given)	15%	15%	57.2%	-4%	-4%	33.6%	-3%	-3%	72.3% (active)	11	11%	35.6%	6%	6%	36.9%	14%	14%	33.4%
Cc1nn(C(=S)S)c(C)c1N=Nc1cccc(F)c1	15%	29%	88.2% (active)	-1%	18%	46.1%	5%	-1%	88.6% (active)	1	5%	24.4%	-1%	7%	72.5% (active)	-1%	21%	90% (active)
C=C1CC2(CC(C(C)C)CCC2C)OC1=O (stereo not given)	14%	38%	7.5%	13%	52%	-2.45%	23%	54%	14.7%	31	57%	19.6%	42%	53%	-11.8%	35%	64%	2.3%
CCn1c(=O)cc2n(C)c3ccccc3n2c1=O	-30%	-23%	17.3%	0%	-7%	17.4%	-15%	-28%	-5.15%	-39	-24%	62.7%	-23%	-15%	0.6%	-36%	-14%	23.4%
C/C=C\C=N\NC(N)=S	4%	5%	8.9%	-3%	5%	83.7% (active)	3%	6%	-17.4%	3	-3%	-24.6%	2%	7%	-2.1%	2%	1%	28.6%
